Results as given in the supplement of paper PMC6555819.

What follows are sequences tested on RARb homodimer (NR concentration 270 nM) (assay: PBM binding z-score (relative to random genomic background probes); higher = stronger binding; sequences stand for … in GC…GCGATTGACAGCGTAGAATGAAGG).
Method in brief: (§1)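 On custom Agilent 4×180K arrays, double-stranded probes with 34-nt variable regions carried direct-repeat seeds, single-nucleotide variants, half-site ablations or random human genomic background. Ligand-free nuclear receptor dimers were applied for 1 h, and binding was read with antibodies against each partner (one per run). Binding z-scores come from regression-normalized fluorescence, with the random background probes as reference.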
With CTCGAAATGTCGGTTGAGGTGAGTATACGGATAA the PBM binding z-score was 0.344. Work on TAGCCTAGGTCATTCAGGGGCCAATATAGAAAGC yielded a PBM binding z-score of 3.51. CGACCTAGGTCATCCAGGACAGTGAATACATTGA was tested, and the PBM binding z-score was 3.41. GCTTGTAGATCAAGGTTGAGAAAGACTAAGCTAA gave a PBM binding z-score of -0.753. Sequence GCAGACAGGTGAAACGAAGGTAACTCAGGGTGGC has a PBM binding z-score of 0.36. In the case of ATATGCAGGTTAAGGGTCATTCAGGTTGGTTCGC, the PBM binding z-score is reported as 3.97. ATCCCTAGGTAAAGTTCAGTGAAAGATCGATAGA was tested, and the PBM binding z-score was 2.36. CATACTGGGCCAAGGTCATTGATCAGTCAAAGCA gave a PBM binding z-score of 3.56. For CGTCCAAGGTCAATGGTCAGTGAAGAGATGACGG, the PBM binding z-score was 4.04. With CCGACTGGGGCAAGGATACCATAACGCACAGCCA the PBM binding z-score was 0.07. With CCTAGTTGGTAAGGAGGTCACACACCGGATATGA the PBM binding z-score was 3.85. In the case of TAGCCTAGGTAATTCAGGGGCCAGTATAGAAAGC, the PBM binding z-score is reported as 0.306. CGTCCATGGTCATAGGAGGTCAGTGAAGACAGAT showed a PBM binding z-score of 3.47. GGAACGAGGGCAAAGTTGATAACATCTGTCGACG was tested, and the PBM binding z-score was 1.21. Sequence TCGAGTAGGTTACGAATGGGGCATTCAGCTTTCT has a PBM binding z-score of 0.29. In the case of TCGAGTAGCTTAGTCGGGGCATTCAGCCAACATA, the PBM binding z-score is reported as -0.405. In the case of CGAACTAGGTCATCCAGGACAGTGAATACATTGA, the PBM binding z-score is reported as 3.06. Sequence GCTAGCCGGCCATTTGGGTCACTCAATGACGGGC has a PBM binding z-score of 1.75. With TCATATAGGTAAACAGGTGCAAGTCCGTAAGTTA the PBM binding z-score was 0.278. CGTCCAAGGTCAAGGTAAGTGAAAGAGACTCGAA showed a PBM binding z-score of 4.02. Work on CCTTACGGGTCACAAGGTTATAGCACGACGAGCG yielded a PBM binding z-score of 3.71. With ACTATTAGTTGAGACGAGGCCAACCGATAGGTTG the PBM binding z-score was 0.728. In the case of TCTTGTAAATCAAAGGTTAAGAAAGCCGAAGCCT, the PBM binding z-score is reported as 1.35. Work on TCATATAGGTAAACAGGTGAAAGTGCGTAAGTTA yielded a PBM binding z-score of 1.09. CGTCCAAGATCAAAGGTCAGTGAAGAGATGACGG was tested, and the PBM binding z-score was 4.44. CCTGCTAGGTCAATGGTCAGCTACAGCAGCTCGC was tested, and the PBM binding z-score was 2.95. For AGAGACAGGTGAGTGAAGGTAACTCAGCTGGACG, the PBM binding z-score was 0.498. Work on ATCTTTAGGTAAAGTTCAGTGAAAGATCGATAGA yielded a PBM binding z-score of 2.48. TAGCCTAGGTCATGGGCCGGTATACCACGCGAAC was tested, and the PBM binding z-score was 3.04. CCTAGCAGGCCAATCTGTGTCACTCAAGGCTTGA was tested, and the PBM binding z-score was 0.114. Sequence CGGACTAGGTCAAGGACAGTGAATCTCCGCACGC has a PBM binding z-score of 2.94. Sequence ATCTCTAGGTAACCAAGTTCCGTGAATGCCGAAC has a PBM binding z-score of -0.23. CAAACTAGGTCAAGGTCACAGTCGGTTTGTGCCA showed a PBM binding z-score of 5.15. For CTCGAAAGGTCGGTTGAGGTAAGTATACGGATAA, the PBM binding z-score was 1.72. For TCTCGGAGGGCACGAAGGTCAGAGCTTTCCAGAG, the PBM binding z-score was 3.94. TCATATAGGTAAAAGGTGAAAGTCGGTGTGGTAA was tested, and the PBM binding z-score was 2.06. For CCGACTGGGGCATAAGCTTACCATAAGCCAGCCC, the PBM binding z-score was -0.773. CCGACTGGGGCAAAGGTTACTATACTCAGTACGA was tested, and the PBM binding z-score was 1.74. With AGTCAAAGTTCAGGACGAGGTAACCTAAAGCACG the PBM binding z-score was 3.52. With CCAGACAGGTGTAAGGTAACTCAGTCTGGTACGC the PBM binding z-score was -0.201.

The sequences below were run on RARg:RXRa (NR concentration 270 nM, RXRa partner concentration 90 nM) in the same assay as above.
Method in brief: as §1
Sequence CTCGAAATGTCGGTTGAGGTGAGTATACGGATAA has a PBM binding z-score of 0.0589. Sequence TAGCCTAGGTCATTCAGGGGCCAATATAGAAAGC has a PBM binding z-score of 6.6. For CGACCTAGGTCATCCAGGACAGTGAATACATTGA, the PBM binding z-score was 4.75. For GCTTGTAGATCAAGGTTGAGAAAGACTAAGCTAA, the PBM binding z-score was -0.343. With GCAGACAGGTGAAACGAAGGTAACTCAGGGTGGC the PBM binding z-score was 1.1. ATATGCAGGTTAAGGGTCATTCAGGTTGGTTCGC showed a PBM binding z-score of 4.66. Work on ATCCCTAGGTAAAGTTCAGTGAAAGATCGATAGA yielded a PBM binding z-score of 1.81. Sequence CATACTGGGCCAAGGTCATTGATCAGTCAAAGCA has a PBM binding z-score of 3.85. CGTCCAAGGTCAATGGTCAGTGAAGAGATGACGG gave a PBM binding z-score of 5.46. CCGACTGGGGCAAGGATACCATAACGCACAGCCA was tested, and the PBM binding z-score was 0.225. CCTAGTTGGTAAGGAGGTCACACACCGGATATGA was tested, and the PBM binding z-score was 3.75. TAGCCTAGGTAATTCAGGGGCCAGTATAGAAAGC was tested, and the PBM binding z-score was 0.386. Sequence CGTCCATGGTCATAGGAGGTCAGTGAAGACAGAT has a PBM binding z-score of 2.87. With GGAACGAGGGCAAAGTTGATAACATCTGTCGACG the PBM binding z-score was 2.19. TCGAGTAGGTTACGAATGGGGCATTCAGCTTTCT gave a PBM binding z-score of 0.904. Work on TCGAGTAGCTTAGTCGGGGCATTCAGCCAACATA yielded a PBM binding z-score of -0.536. CGAACTAGGTCATCCAGGACAGTGAATACATTGA gave a PBM binding z-score of 4.04. GCTAGCCGGCCATTTGGGTCACTCAATGACGGGC was tested, and the PBM binding z-score was 0.912. Sequence TCATATAGGTAAACAGGTGCAAGTCCGTAAGTTA has a PBM binding z-score of 0.453. CGTCCAAGGTCAAGGTAAGTGAAAGAGACTCGAA showed a PBM binding z-score of 6.03. In the case of CCTTACGGGTCACAAGGTTATAGCACGACGAGCG, the PBM binding z-score is reported as 5.7. ACTATTAGTTGAGACGAGGCCAACCGATAGGTTG gave a PBM binding z-score of 0.273. In the case of TCTTGTAAATCAAAGGTTAAGAAAGCCGAAGCCT, the PBM binding z-score is reported as 1.39. TCATATAGGTAAACAGGTGAAAGTGCGTAAGTTA was tested, and the PBM binding z-score was 0.642. Work on CGTCCAAGATCAAAGGTCAGTGAAGAGATGACGG yielded a PBM binding z-score of 4.65. For CCTGCTAGGTCAATGGTCAGCTACAGCAGCTCGC, the PBM binding z-score was 3.82. Work on AGAGACAGGTGAGTGAAGGTAACTCAGCTGGACG yielded a PBM binding z-score of 0.327. ATCTTTAGGTAAAGTTCAGTGAAAGATCGATAGA gave a PBM binding z-score of 1.99. TAGCCTAGGTCATGGGCCGGTATACCACGCGAAC gave a PBM binding z-score of 4.1. In the case of CCTAGCAGGCCAATCTGTGTCACTCAAGGCTTGA, the PBM binding z-score is reported as -0.172. With CGGACTAGGTCAAGGACAGTGAATCTCCGCACGC the PBM binding z-score was 3.54. Work on ATCTCTAGGTAACCAAGTTCCGTGAATGCCGAAC yielded a PBM binding z-score of 0.14. Work on CAAACTAGGTCAAGGTCACAGTCGGTTTGTGCCA yielded a PBM binding z-score of 6.22. In the case of CTCGAAAGGTCGGTTGAGGTAAGTATACGGATAA, the PBM binding z-score is reported as 2.37. TCTCGGAGGGCACGAAGGTCAGAGCTTTCCAGAG was tested, and the PBM binding z-score was 4.11. In the case of TCATATAGGTAAAAGGTGAAAGTCGGTGTGGTAA, the PBM binding z-score is reported as 2.24. CCGACTGGGGCATAAGCTTACCATAAGCCAGCCC gave a PBM binding z-score of -0.376. Work on CCGACTGGGGCAAAGGTTACTATACTCAGTACGA yielded a PBM binding z-score of 2.75. In the case of AGTCAAAGTTCAGGACGAGGTAACCTAAAGCACG, the PBM binding z-score is reported as 4.84. Sequence CCAGACAGGTGTAAGGTAACTCAGTCTGGTACGC has a PBM binding z-score of -0.0982.
